# The entries come from a sample that favours hits as a whole.
# Pf Dd2 inh = qHTS Primary assay for Inhibitors of Plasmodium falciparum Dd2 growth in vitro; 120,000 tested, 4.3% active; AID 1347417, 2020; P. falciparum Dd2 growth, SYBR Green, 72 h; Potency, µM (titrated, usually from 28.9 µM), for the others: at the highest dose activity, negative = inhibition, usual class: inhibitors; active = well fitted inhibition curve with a large enough effect;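 note: plate controls were DMSO vehicle for no effect and reference drug for full effect; nearly all actives have a fitted effect of over 65% in size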
#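 Readout: SYBR Green fluorescence, 485 nm excitation, 535 nm emission, after ~16 h lysis at 37C. Before that, Dd2-infected red cells (2.5% hematocrit) grew 72 h with compound, 29 uM top final concentration.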
# Numbers without * were called inactive; i = inactive; ! = not active in a repeat; [ ] = another dose, or the depositor's remark. Potency is the fitted concentration of half-maximal effect.
SMILES,Pf Dd2 inh
COc1cc2c(cc1OC1CCCC1)NC(=O)C21CCN(c2ncccn2)CC1,-7%[44.1 µM]
CCc1cc(=O)n(CC(=O)Nc2ccc(N(C)C)cc2)c(-c2ccccc2)n1,i
CCc1cccc(NC(=O)c2c(C)oc3nc(C)nc(N4CCCC4)c23)c1,-9%
Cc1nc(-c2ccco2)cc([C@H]2CN3CC[C@H]2C[C@@H]3CNCC2CCCCC2)n1,3.2µM*
COc1ccc(Cn2c(C3CCN(C(=O)c4c(F)cccc4F)CC3)n[nH]c2=O)cc1,-26%
COCCN(C)C[C@@H]1CN(C(=O)c2cnn(-c3ccccc3)c2)C[C@@H]1CO,12%
Cc1ccsc1CN1CCOc2ccc(C(=O)NCc3ccccc3F)cc2C1,i
COc1ccc(CC(=O)N2[C@@H]3CC[C@H]2CC(NC(=O)c2cnc(C)cn2)C3)cc1OC (some centres not stated),14%
CC1CCN(C(=O)c2cc3n(n2)CC(c2ccc(Cl)cc2)OC3)CC1 (configuration not stated),i
Cc1ccc(CN2CCc3c(cc(C(=O)O)n3C)C2)cc1,i
CC(C)C[C@@H](NC(=O)C1=C[C@@H](NC(=O)Nc2ccc(OC(F)(F)F)cc2)[C@@H](O)[C@H](O)C1)C(N)=O,1%
CCCn1c(C)cnc1CC1CCCN(S(C)(=O)=O)C1 (configuration not stated),-4%
COc1cccc(CCC(=O)N2CCCC(Nc3ccc(F)cc3)C2)c1 (configuration not stated),-11%
C[C@@H]1CN(C(=O)c2coc(COc3cccc(F)c3)n2)C[C@H](C)O1,-4%
O=c1cc(-c2cccnc2)oc2c(NCc3ccc(F)cc3)nccc12,11µM*
Cn1cccc1CN1CCCC2(CNc3ccccc3[S+](=O)([O-])N2)C1 (configuration not stated),-5%
O=C([C@@H]1C[C@@H](O)[C@H](O)[C@@H]2NC(=S)N(c3ccc4c(c3)OCO4)[C@@H]21)N1CCOCC1,-19%[44.1 µM]
CCc1ccc2nc(N(CCN(CC)CC)C(=O)c3cccs3)sc2c1,-10%
COC[C@@H]1CN(C(=O)c2ccccc2OC)C[C@H]1c1ccccn1,-24%
CC(Oc1ccccc1)C(=O)N1CCC(n2cc(-c3nc(C(C)C)no3)nn2)C1 (configuration not stated),i
CCCn1cc(S(=O)(=O)c2ccc(C)c(C)c2)c(=O)c2cc(F)c(N3CCC(C)CC3)cc21,-10%
COc1cccc(C2Cn3nnc(-c4nc(-c5ccc(C)c(C)c5)no4)c3CO2)c1 (configuration not stated),i
CS(=O)(=O)N1CCC(NC(=O)CCc2cc3n(n2)CCCNC3)CC1,1%
COc1ccc(Cn2c(C(=O)O)c(CNCc3ccc(SC)cc3)c3ccc(OC)cc32)cc1,7.9µM*
O=C(NC1CCCCC1)N1Cc2[nH]cnc2C[C@H]1c1nc(-c2ccc(Cl)cc2)no1,-24%[44.1 µM]
SMILES,Pf Dd2 inh
CCCS(=O)(=O)N1CCCN(S(=O)(=O)c2ccccc2)CCC(=O)NCC1,9%
Cc1nc(C2CCCC2)cc([C@H]2CN3CC[C@H]2C[C@@H]3CNC(=O)c2ccco2)n1,i
O=C(N[C@@H]1CN(Cc2c(F)cccc2Cl)C[C@H]1CO)C1CC1,-8%
O=C(Nc1ccc(F)cc1F)C1CCCN1S(=O)(=O)c1cccc2nsnc12 (configuration not stated),12%
CCOc1ccc(C(=O)N2CC(c3nnc(C(C)C)o3)C3(CCOCC3)C2)cc1OCC (configuration not stated),12%
O=C(O)c1ccc(CN2Cc3[nH]cnc3C[C@H]2c2nc(-c3cccc([N+](=O)[O-])c3)no2)cc1,-6%
CC(=O)NC[C@H]1C[C@@H]2CCN1C[C@@H]2c1cc(-c2ccc3ccccc3c2)nn1C,i
CCOc1ccccc1NC(=O)N1CCCN(S(C)(=O)=O)C(c2ccccc2)CC(=O)NCC1 (configuration not stated),-19%
Cc1ccc(-c2nnc([C@H]3CCN(C(=O)COc4ccccc4)C3)o2)cc1,-12%[44.1 µM]
COc1cccc(C2C(C(=O)Nc3ccc(Cl)cc3)=C(C)Nc3nc4ccccc4n32)c1OC (configuration not stated),-22%
O=C(c1ccccc1)N1CC(Oc2ccc(F)cc2F)C1,1%
COc1cccc(CNC(=O)CCC2CCN(S(=O)(=O)c3ccc(C)cc3)CC2)c1,-24%
Cc1ccc(C2=Nc3ccccc3N(CC(=O)NCc3ccc(Cl)cc3)C(=O)C2)cc1C,-14%
CS(=O)(=O)N1CC2(CCCN2Cc2cccc(C(N)=O)c2)Cc2ccccc21 (configuration not stated),14µM*
COCCN1CCCN(C(=O)c2ccoc2)c2ccccc21,-24%
CCn1nccc1C(=O)N1CCCCCCNC(=O)[C@@H]2C[C@@H](c3nc(Cc4ccccc4)no3)C[C@@H]21,-20%
O=C(Cn1ccn2nc3c(c2c1=O)CCCC3)NCc1ccccc1,16%
CC(=O)Nc1ccc(CN2CCN3C(=O)N(Cc4ccccc4)C[C@H]3C2)cc1,i
CCC(C)NC(=O)C1CCC(CNS(=O)(=O)c2cccc3nsnc23)CC1 (configuration not stated),0.79µM*
O=C1NC(=NC2CCCC2)C2(CCCN([S+](=O)([O-])c3ccccc3)C2)N1c1cc(F)cc(F)c1 (configuration not stated),-20%
Cn1nccc1C(O)c1cc2n(n1)CCN(c1ncc(Cl)cn1)C2 (configuration not stated),-8%
COc1ccc(Nc2nc(-c3c(C)noc3C)cc3cc(CO)oc23)cc1OC,7.9µM*
COc1cccc(C(=O)N2CCN(c3nc4ncccc4o3)CC2)c1,i
COc1ccc(CN2CCC([C@@H]3CNC[C@H]3CO)CC2)cc1Cn1ccnc1,14%
CCC(=O)C1=C(c2ccc(Cl)cc2)N(C(=O)CC)n2c(C)nnc2S1,2.8µM*
SMILES,Pf Dd2 inh
CCOC(=O)c1c(C)oc2nc(C)nc(N3CCN(c4cc(Cl)ccc4C)CC3)c12,8.9µM*
CC(C)c1noc(C2CCCN(S(=O)(=O)c3ccc4c(c3)CCC4)CCC(=O)NCC2)n1 (configuration not stated),-11%
CC(Oc1ccccc1)C(=O)N1CCC(n2cc(-c3nc(-c4ccccc4)no3)nn2)C1 (configuration not stated),63%
CCCN1CCN(C(=O)Cn2c(C)ccc(NC(=O)Nc3ccccc3)c2=O)CC1,i
O=C(N1CCN(Cc2ccccc2)CC(O)C1)C1(N2CCCC2)CCCC1 (configuration not stated),4.5µM*
c1cnc2nc(-c3ccncc3)[nH]c2c1,-19%[44.1 µM]
CN(C)CCNC(=O)c1cc2c(n1C)CCN(Cc1ccccc1)C2,13µM*
O=C(NC1CCCC1)N1CCCCC12Cc1ccccc1NC2=O (configuration not stated),-2%[44.1 µM]
Cc1cccc(NC(=O)N2CCC3(CC2)CC(N2CCOCC2)CCO3)c1 (configuration not stated),i
O=C(Cc1c[nH]c2ccccc12)N1CCC(Cc2nncn2-c2ccccc2)CC1,i
Cc1ccc2nc(N(Cc3cccnc3)C(=O)C3CCCCC3)sc2c1,2.5µM*
C[C@H](O)c1onc(-c2ccccc2)c1C(=O)NC1CCC1,-5%[44.1 µM]
CCOC(=O)c1c(C)oc2nc(C)nc(NCC3CCN(Cc4ccc(C)cc4)CC3)c12,7.1µM*
CCOc1ccccc1CN1CCCCCCNC(=O)CC1,i
CCOc1ccc(NC(=O)Cn2cc(C(=O)c3ccc(F)cc3)c(=O)c3cc4c(cc32)OCCO4)cc1,9%
CCc1nnc([C@@H]2CC(F)(F)CN2C(=O)Cn2cccn2)o1,28%
COCC1CCN(C(=O)c2coc(COc3cccc(F)c3)n2)C1 (configuration not stated),-2%
CCN(CC)C(=O)c1sc2c(c1C)c(=O)n(-c1ccccc1)c(=O)n2Cc1c(C)cc(C)cc1C,10µM*
